Experimental data as given in PubChem BioAssay.
A number with no mark means an inactive call. This is one part of the list. Activity calls are given as the source filed them. Rule as the data show it, unless noted: active = inhibition above about 36%; inactive = the rest.

Experiments:
[1] = StAR promoter reporter inhibitors, counter-screen for LRH-1 inverse agonist project, cell-based, luminescence, high throughput (AID 651611; in the data active = inhibition above about 28%); settings: StAR promoter luciferase reporter counterscreen, at 3.6 µM, hits give high values
[2] = VP16 transactivation reporter inhibitors, counter-screen for LRH-1 inverse agonist project, cell-based, luminescence, high throughput (AID 651615; in the data active = inhibition above about 33%); settings: Gal4-VP16 luciferase reporter cells, at 3.6 µM, hits give high values
[3] = target: Nuclear receptor subfamily 5 group A member 2 (Homo sapiens) (UniProt O00482); assay: LRH-1 (NR5A2) inverse agonists, retest, confirmation, cell-based, luminescence (AID 651613; in the data active = inhibition above about 42%;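 also: HEK293T cells co-transfected with LRH-1 and StAR promoter luciferase reporter; 0% = vehicle wells and 100% = parental cells lacking receptor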); settings: cell-based LRH-1 luciferase reporter, inverse agonism; at 3.6 µM; hits give high values
Sequence of Nuclear receptor subfamily 5 group A member 2 (Homo sapiens) (O00482 whole entry, looked up): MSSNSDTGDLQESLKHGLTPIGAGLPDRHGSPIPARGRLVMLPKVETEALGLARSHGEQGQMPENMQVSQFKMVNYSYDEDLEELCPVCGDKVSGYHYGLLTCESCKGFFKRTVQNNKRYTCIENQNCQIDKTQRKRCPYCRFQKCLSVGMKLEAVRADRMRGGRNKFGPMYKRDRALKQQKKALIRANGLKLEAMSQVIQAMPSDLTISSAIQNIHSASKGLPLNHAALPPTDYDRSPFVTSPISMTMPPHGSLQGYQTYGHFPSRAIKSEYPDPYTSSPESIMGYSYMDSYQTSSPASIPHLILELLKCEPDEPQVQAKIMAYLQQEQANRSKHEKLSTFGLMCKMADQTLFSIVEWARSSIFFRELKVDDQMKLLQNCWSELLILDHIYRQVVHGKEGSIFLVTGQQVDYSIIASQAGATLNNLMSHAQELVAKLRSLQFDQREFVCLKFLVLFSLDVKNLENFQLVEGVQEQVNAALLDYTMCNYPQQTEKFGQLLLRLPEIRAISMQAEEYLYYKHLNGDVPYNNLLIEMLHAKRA

[4] = target: Steroidogenic factor 1 (Homo sapiens) (UniProt Q13285); assay: SF1 (NR5A1) inverse agonists, counter-screen for LRH-1 inverse agonist project, cell-based, luminescence, high throughput (AID 651614; in the data active = inhibition above about 44%;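 also: cells cotransfected with StAR promoter reporter and SF1 expression vector; 0% = vehicle on cells with receptor and 100% = vehicle on cells lacking receptor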); settings: cell-based SF1 luciferase reporter, at 3.6 µM, hits give high values
Sequence of Steroidogenic factor 1 (Homo sapiens) (Q13285 whole entry, looked up): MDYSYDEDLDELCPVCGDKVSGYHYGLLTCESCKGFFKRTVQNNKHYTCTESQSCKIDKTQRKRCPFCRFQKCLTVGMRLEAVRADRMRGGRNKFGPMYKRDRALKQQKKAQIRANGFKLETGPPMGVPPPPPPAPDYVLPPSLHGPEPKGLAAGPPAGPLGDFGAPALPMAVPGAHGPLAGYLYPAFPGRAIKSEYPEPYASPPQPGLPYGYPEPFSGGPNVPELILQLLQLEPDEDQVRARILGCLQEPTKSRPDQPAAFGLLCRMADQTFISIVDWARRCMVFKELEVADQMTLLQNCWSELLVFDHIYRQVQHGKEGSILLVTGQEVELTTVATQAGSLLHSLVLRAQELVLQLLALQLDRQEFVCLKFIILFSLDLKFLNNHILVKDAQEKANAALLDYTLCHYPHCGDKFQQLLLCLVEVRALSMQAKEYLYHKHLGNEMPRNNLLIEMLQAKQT

[5] = growth loss of phage-infected RecBCD+ E. coli, confirmation, RecBCD inhibitor project, absorbance, E. coli V66, T4 gene 2 phage (AID 651982;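 active = mean inhibition over triplicates exceeding the hit threshold derived in the original primary screen, cut at about 11% in these data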); settings: E. coli V66 + T4 2- phage, growth OD; at 11.9 µM; hits give high values
[6] = E. coli viability inhibition, counter-screen for RecBCD inhibitor project, absorbance, high throughput (AID 651983; in the data active = inhibition above about 20%;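 also: E. coli strain V66 grown with compound alone and no phage infection; 0% = bacteria with DMSO vehicle only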); settings: absorbance (OD) growth, at 11.9 µM, hits give high values
[7] = growth loss of phage-infected AddAB-carrying E. coli, confirmation, counter-screen for RecBCD inhibitor project, absorbance, E. coli V3065, T4 phage (AID 651984;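 active = mean inhibition above the solvent-only control wells' mean plus 3 SD, cut at about 22% in these data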;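 also: higher means less bacterial growth from phage killing when AddAB is blocked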); settings: E. coli expressing H. pylori AddAB + T4 phage, OD growth; at 11.9 µM; hits give high values; gene 2 mutant T4, recBCD-deleted host
[8] = Gal4-VP16 luciferase reporter inhibitors, counter-screen for COUP-TFII antagonist project, cell-based, luminescence, HEK293 (AID 687007; in the data active = inhibition above about 13%); settings: at 8.5 µM, hits give high values
[9] = target: COUP transcription factor 2 (Homo sapiens) (UniProt P24468); assay: NR2F2 transcriptional activity inhibitors, confirmation, cell-based, luciferase reporter, HEK293, triplicate (AID 687008;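 active = mean inhibition over three repeats above a set limit taken from the earlier primary screen, cut at about 38% in these data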;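 also: 100% = cells given the luciferase reporter alone without the COUP-TF2 vector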); settings: HEK293 NGFI-A luciferase reporter, luminescence; at 8.5 µM; hits give high values
Sequence of COUP transcription factor 2 (Homo sapiens) (P24468 whole entry, looked up): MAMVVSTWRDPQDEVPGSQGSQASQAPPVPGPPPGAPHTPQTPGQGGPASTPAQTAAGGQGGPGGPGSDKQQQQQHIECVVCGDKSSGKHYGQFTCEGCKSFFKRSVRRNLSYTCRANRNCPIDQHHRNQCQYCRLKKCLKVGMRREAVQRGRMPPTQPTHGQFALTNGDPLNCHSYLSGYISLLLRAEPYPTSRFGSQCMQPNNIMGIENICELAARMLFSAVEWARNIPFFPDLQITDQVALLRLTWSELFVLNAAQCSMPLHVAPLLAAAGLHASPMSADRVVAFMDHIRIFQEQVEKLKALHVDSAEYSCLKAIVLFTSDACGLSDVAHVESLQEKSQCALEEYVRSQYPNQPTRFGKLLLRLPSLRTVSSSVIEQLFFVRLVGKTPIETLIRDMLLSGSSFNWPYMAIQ

[10] = test system: transactivating tegument protein VP16 (Human herpesvirus 1); assay: VP16 transactivation reporter inhibitors, counter-screen for SRC2 inhibitor project, cell-based, luminescence, single concentration (AID 652007); settings: cell-based VP16 transactivation luciferase reporter, at 8.9 µM, hits give high values
[11] = target: Nuclear receptor coactivator 2 (Homo sapiens) (UniProt Q15596); assay: SRC2 coactivator transcriptional activity inhibitors, confirmation, cell-based, luminescence, HEK293, triplicate (AID 652008;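 active = mean inhibition above 46.5%, the solvent-only control mean plus 3 SD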;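 also: 0% = DMSO-treated cells and 100% = Gossypol at 36 µM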); settings: HEK293 GAL4-SRC2 luciferase reporter, at 8.9 µM, hits give high values
Sequence of Nuclear receptor coactivator 2 (Homo sapiens) (Q15596 whole entry, looked up, the tested form may be a part): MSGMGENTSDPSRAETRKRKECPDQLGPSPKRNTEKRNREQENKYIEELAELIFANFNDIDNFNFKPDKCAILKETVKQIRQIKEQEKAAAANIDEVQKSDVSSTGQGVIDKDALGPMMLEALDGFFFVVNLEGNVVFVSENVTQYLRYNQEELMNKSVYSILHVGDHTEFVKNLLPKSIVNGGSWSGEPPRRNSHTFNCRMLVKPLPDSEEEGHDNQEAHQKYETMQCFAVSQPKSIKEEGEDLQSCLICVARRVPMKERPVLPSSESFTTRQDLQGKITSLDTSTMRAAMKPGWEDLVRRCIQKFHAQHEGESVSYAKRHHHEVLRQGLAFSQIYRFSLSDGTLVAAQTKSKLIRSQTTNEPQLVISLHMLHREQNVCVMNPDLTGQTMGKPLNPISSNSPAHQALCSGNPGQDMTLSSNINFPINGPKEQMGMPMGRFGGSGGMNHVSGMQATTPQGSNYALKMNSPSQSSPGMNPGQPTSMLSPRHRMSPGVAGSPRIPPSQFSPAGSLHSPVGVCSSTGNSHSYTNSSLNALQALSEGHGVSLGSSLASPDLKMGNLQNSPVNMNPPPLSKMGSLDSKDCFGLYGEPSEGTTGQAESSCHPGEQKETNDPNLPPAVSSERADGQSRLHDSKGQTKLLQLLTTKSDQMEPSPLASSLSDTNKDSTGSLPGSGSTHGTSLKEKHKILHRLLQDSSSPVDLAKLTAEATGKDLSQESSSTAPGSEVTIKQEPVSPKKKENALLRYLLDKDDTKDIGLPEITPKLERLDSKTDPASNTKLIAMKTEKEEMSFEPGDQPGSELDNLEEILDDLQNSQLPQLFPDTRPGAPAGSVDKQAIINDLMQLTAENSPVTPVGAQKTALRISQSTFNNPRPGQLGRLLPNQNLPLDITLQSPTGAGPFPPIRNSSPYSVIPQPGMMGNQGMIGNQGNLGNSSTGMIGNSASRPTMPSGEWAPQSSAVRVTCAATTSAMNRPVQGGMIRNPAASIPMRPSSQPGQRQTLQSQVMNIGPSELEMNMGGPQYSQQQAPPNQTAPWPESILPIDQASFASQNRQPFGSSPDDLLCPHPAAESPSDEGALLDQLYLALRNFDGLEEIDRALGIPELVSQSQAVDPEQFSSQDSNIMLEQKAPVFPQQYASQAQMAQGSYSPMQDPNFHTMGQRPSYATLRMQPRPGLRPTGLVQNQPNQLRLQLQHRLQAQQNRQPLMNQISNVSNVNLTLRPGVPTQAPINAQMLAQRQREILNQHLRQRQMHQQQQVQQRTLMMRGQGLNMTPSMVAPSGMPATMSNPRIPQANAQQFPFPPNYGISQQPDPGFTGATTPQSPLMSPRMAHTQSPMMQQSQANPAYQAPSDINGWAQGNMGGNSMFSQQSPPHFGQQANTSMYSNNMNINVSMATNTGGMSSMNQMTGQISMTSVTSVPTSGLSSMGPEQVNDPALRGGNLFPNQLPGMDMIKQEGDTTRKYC

CC(C)(C)C(=O)/C(=C/c1cccc([N+](=O)[O-])c1)n1cncn1
inhibition [1]: 87.2% (active)
inhibition [2]: 83.7% (active)

O=C(N/N=C/c1ccc([N+](=O)[O-])s1)c1cccnc1
inhibition [1]: 13.9%
inhibition [2]: 7.08%

CC(N)C(=O)NC(CO)C(O)C(N)C=O (stereo unspecified)
inhibition [3]: 56.3% (active)
inhibition [4]: 55.5% (active)

CC(=O)NC(c1cccs1)c1cc(Br)c2cccnc2c1O (stereo unspecified)
inhibition [5]: 10.7%
inhibition [6]: 16.4%
inhibition [7]: 16.1%

O=C(Nc1ccc(Br)cn1)C1CCN(S(=O)(=O)c2cccs2)CC1
inhibition [1]: 13.5%
inhibition [3]: 48.4% (active)
inhibition [4]: 50.2% (active)
inhibition [2]: 45.3% (active)
inhibition [8]: 13.1% (active)
inhibition [9]: 48.2% (active)

COc1cccc(N2CCN(CC(=O)Nc3ccc(-n4cnnn4)cc3)CC2)c1
inhibition [4]: 48.9% (active)

COc1ccc(-c2nc3c([nH]2)c(=O)n(C)c(=O)n3C)c(OC)c1
inhibition [3]: 24.5%
inhibition [4]: 12.7%

CC1(C(=O)NS(=O)(=O)c2ccccc2)CCN1C(=O)C/C=C/c1ccccc1 (stereo unspecified)
inhibition [5]: -4.38%
inhibition [6]: -3.55%
inhibition [7]: -0.33%

CC(C)(C)C(=O)/C(=C\c1cccc([N+](=O)[O-])c1)n1cncn1
inhibition [1]: 84.9% (active)
inhibition [2]: 85% (active)

CCN1CCN(C(=O)N[C@@H](C(=O)N[C@@H]2C(=O)N3C(C(=O)O)=C(CSc4nnnn4C)CS[C@H]23)c2ccc(O)cc2)C(=O)C1=O
inhibition [5]: 99.8% (active)
inhibition [6]: 101% (active)
inhibition [7]: 3.42%

CC1=C(C/C=C(\C)CCCC(C)CCCC(C)CCCC(C)C)C(=O)c2ccccc2C1=O (stereo unspecified)
inhibition [5]: 0.32%
inhibition [6]: 0.53%
inhibition [7]: -1.36%

COc1ccc(NC(=O)/C(Cl)=C(/Cl)S(=O)Cc2ccccc2)cn1 (stereo unspecified)
inhibition [1]: 56.1% (active)
inhibition [3]: 87.8% (active)
inhibition [4]: 78.2% (active)
inhibition [2]: 94.5% (active)
inhibition [10]: 95.8% (active)
inhibition [11]: 100% (active)

Cn1cc(C(=O)c2ccc(Cl)cc2)cc1-c1nc2ccccc2n1C
inhibition [3]: 51.9% (active)
inhibition [4]: 49.8% (active)

CCCCC(=O)NC(c1ccc(OC)c(OC)c1)c1ccc2cccnc2c1O (stereo unspecified)
inhibition [5]: 13.9% (active)
inhibition [6]: 17.6%
inhibition [7]: 25.8% (active)

CN(C)c1ccnc2sc(C(N)=O)c(N)c12
inhibition [10]: -0.64%

CN(C)C(=O)c1cccc(COc2ccc(N3C(N)=NC(N)=NC3(C)C)cc2Cl)c1
inhibition [3]: 42.1% (active)
inhibition [4]: 39.9%

CC(C)(C)c1ccc(Oc2ccc(NC(=O)C3CC=CCC3C(=O)O)cc2)cc1 (stereo unspecified)
inhibition [1]: 1.67%
inhibition [3]: 6.39%
inhibition [4]: 0.96%
inhibition [2]: 5.54%
inhibition [10]: 8.31%
inhibition [11]: 19.9%

NC1=NC(=O)C(Cc2cccc(Cl)c2Cl)S1 (stereo unspecified)
inhibition [5]: 0.33%
inhibition [6]: 0.21%
inhibition [7]: -2.48%

COc1ccc(CNCc2ccc(C(F)(F)F)cc2)cc1OC
inhibition [10]: 0.19%
inhibition [11]: -3.81%

C=C(C(=O)c1ccccc1)C(C)CC(=O)c1ccccc1 (stereo unspecified)
inhibition [10]: 11.5%
inhibition [11]: 26.8%

Cc1ccc(S(=O)(=O)c2nc(NCCN(C)C)sc2Cl)cc1
inhibition [10]: -5.23%
inhibition [11]: 28.4%

CN(c1ccccc1)S(=O)(=O)c1ccc(C(=O)NCc2ccccc2CN2CCCC2)cc1
inhibition [10]: -19.8%
inhibition [11]: -25.8%

CN(C)c1ccc(C2Nc3ccccc3C(=O)N2CCCN2CCOCC2)cc1 (stereo unspecified)
inhibition [10]: -12.2%
inhibition [11]: 2.92%

CC(=O)Nc1ccc(NC(=O)c2nc(S(=O)(=O)Cc3cccc(C)c3)ncc2Cl)cc1
inhibition [10]: 21.6%
inhibition [11]: 50.8% (active)

O=C(c1ccc(Cl)cc1)C(CN1CCCCC1)c1ccccc1 (stereo unspecified)
inhibition [10]: 32.9%
inhibition [11]: 57.8% (active)

CCN(CC)c1nc(C=Cc2ccc(N(C)C)cc2)c2nccnc2n1
inhibition [10]: 17.1%
inhibition [11]: 21.8%

CC(=O)Nc1c([N+](=O)[O-])cc(C)c(Cl)c1[N+](=O)[O-]
inhibition [10]: -10.7%
inhibition [11]: 3.8%

CCc1ccc(CCNC(=O)OCCCN2CCC3(CCC(c4ccccc4)CC3)C2=O)cc1 (stereo unspecified)
inhibition [10]: 5.9%
inhibition [11]: 33.8%

Cn1nnnc1Sc1ncnc2scc(-c3ccsc3)c12
inhibition [10]: 18.3%
inhibition [11]: 45%

CC(C)(CN1CCC(Cc2ccccc2)CC1)NS(=O)(=O)c1ccccc1
inhibition [10]: 13.9%
inhibition [11]: 32.5%
